Experimental data from the supplement of paper PMC9694430.
Counter-ions that a name gives are not always drawn.

Key:
Experiment in all cases: thermal shift delta Tm vs DMSO control; higher = stronger stabilization (binding)
Details in all cases: 12.5 µM; protein concentration 2 µM
LOC_OS01G57100-cb003 = tested on: LOC_OS01G57100-cb003
In short: (§1)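 Rice kinase domain constructs were expressed in E. coli, purified, and tested by differential scanning fluorimetry with compound added in DMSO. Each well of a 96-well plate held 19.5 μl of 2 μM kinase in 100 mM potassium phosphate pH 7.5, 150 mM NaCl, 10% glycerol and 5 × SYPRO Orange, and fluorescence was read from 25°C to 95°C at 0.05°C/s. The melting temperature shift is the mean of triplicates, taken against protein with DMSO alone after Boltzmann fitting.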

LOC_OS01G60330-cb001 = tested on: LOC_OS01G60330-cb001
In short: as §1

LOC_OS01G60700-cb002 = tested on: LOC_OS01G60700-cb002
In short: as §1

LOC_OS01G67340-cb003 = tested on: LOC_OS01G67340-cb003
In short: as §1

LOC_OS01G70970-cb002 = tested on: LOC_OS01G70970-cb002
In short: as §1

LOC_OS02G07810-cb001 = tested on: LOC_OS02G07810-cb001
In short: as §1

LOC_OS02G08530-cb003 = tested on: LOC_OS02G08530-cb003
In short: as §1

LOC_OS02G17970-cb001 = tested on: LOC_OS02G17970-cb001
In short: as §1

LOC_OS02G45750-cb003 = tested on: LOC_OS02G45750-cb003
In short: as §1

LOC_OS02G54510-cb004 = tested on: LOC_OS02G54510-cb004
In short: as §1

LOC_OS03G04050-cb001 = tested on: LOC_OS03G04050-cb001
In short: as §1

LOC_OS03G12390-cb001 = tested on: LOC_OS03G12390-cb001
In short: as §1

LOC_OS03G27990-cb004 = tested on: LOC_OS03G27990-cb004
In short: as §1

LOC_OS03G50450-cb001 = tested on: LOC_OS03G50450-cb001
In short: as §1

LOC_OS03G50810-cb003 = tested on: LOC_OS03G50810-cb003
In short: as §1

LOC_OS04G35114-cb001 = tested on: LOC_OS04G35114-cb001
In short: as §1

LOC_OS04G38480-cb003 = tested on: T1, LOC_OS04G38480-cb003
T1 sequence (whole entry): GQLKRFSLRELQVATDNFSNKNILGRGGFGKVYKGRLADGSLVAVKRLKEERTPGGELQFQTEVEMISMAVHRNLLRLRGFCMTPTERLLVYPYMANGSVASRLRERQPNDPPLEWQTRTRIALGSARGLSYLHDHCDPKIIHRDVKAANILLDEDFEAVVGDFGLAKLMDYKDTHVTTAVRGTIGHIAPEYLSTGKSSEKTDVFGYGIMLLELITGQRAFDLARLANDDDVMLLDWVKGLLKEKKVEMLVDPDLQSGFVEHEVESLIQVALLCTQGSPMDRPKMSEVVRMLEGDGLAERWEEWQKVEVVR
In short: as §1

LOC_OS04G41100-cb001 = tested on: T2, LOC_OS04G41100-cb001
T2 sequence (whole entry): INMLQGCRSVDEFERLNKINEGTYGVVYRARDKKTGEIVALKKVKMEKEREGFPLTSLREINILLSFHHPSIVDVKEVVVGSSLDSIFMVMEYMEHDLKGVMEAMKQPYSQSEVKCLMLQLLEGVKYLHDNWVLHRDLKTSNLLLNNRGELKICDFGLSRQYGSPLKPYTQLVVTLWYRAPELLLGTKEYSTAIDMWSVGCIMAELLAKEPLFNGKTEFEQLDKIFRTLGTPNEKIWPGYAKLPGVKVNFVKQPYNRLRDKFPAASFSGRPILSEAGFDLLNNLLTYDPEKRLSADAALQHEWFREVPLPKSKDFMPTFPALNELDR
In short: as §1

LOC_OS01G63280-cb003 = tested on: LOC_OS01G63280-cb003
In short: as §1

LOC_OS02G14120-cb001 = tested on: LOC_OS02G14120-cb001
In short: as §1

Row | SMILES | thermal shift delta Tm (LOC_OS01G57100-cb003) | thermal shift delta Tm (LOC_OS01G60330-cb001) | thermal shift delta Tm (LOC_OS01G60700-cb002) | thermal shift delta Tm (LOC_OS01G67340-cb003) | thermal shift delta Tm (LOC_OS01G70970-cb002) | thermal shift delta Tm (LOC_OS02G07810-cb001) | thermal shift delta Tm (LOC_OS02G08530-cb003) | thermal shift delta Tm (LOC_OS02G17970-cb001) | thermal shift delta Tm (LOC_OS02G45750-cb003) | thermal shift delta Tm (LOC_OS02G54510-cb004) | thermal shift delta Tm (LOC_OS03G04050-cb001) | thermal shift delta Tm (LOC_OS03G12390-cb001) | thermal shift delta Tm (LOC_OS03G27990-cb004) | thermal shift delta Tm (LOC_OS03G50450-cb001) | thermal shift delta Tm (LOC_OS03G50810-cb003) | thermal shift delta Tm (LOC_OS04G35114-cb001) | thermal shift delta Tm (LOC_OS04G38480-cb003) | thermal shift delta Tm (LOC_OS04G41100-cb001) | thermal shift delta Tm (LOC_OS01G63280-cb003) | thermal shift delta Tm (LOC_OS02G14120-cb001)
1 | O=c1[nH]nc(Sc2ncc([N+](=O)[O-])s2)n1-c1ccc2c(c1)OCCO2 | 6.97 °C | 0 °C | 4.73 °C | -6.49 °C | -7.96 °C | 1.41 °C | 1.83 °C | 3.38 °C | 1.36 °C | -0.1 °C | 0.22 °C | -1.14 °C | 0.03 °C | 0.84 °C | -0.33 °C | 0.5 °C | 3.06 °C | -0.54 °C | – | –
2 | N=C(N)NC(=N)NCCc1ccccc1 [Phenformin HCl] | 2.51 °C | 0.5 °C | 0.54 °C | -0.23 °C | 0.29 °C | 0.75 °C | -0.63 °C | 0.39 °C | 0.17 °C | -0.29 °C | 0.17 °C | -0.23 °C | 0.15 °C | 0.26 °C | 0.78 °C | -0.12 °C | 0.97 °C | -0.08 °C | 0.18 °C | 1.22 °C
3 | CCN(CC)CCNC(=O)c1c(C)[nH]c(/C=C2\C(=O)Nc3ccc(F)cc32)c1C [Sunitinib] | -0.24 °C | 9.23 °C | 0.91 °C | 4.15 °C | 6.85 °C | 0.37 °C | 4.95 °C | 0.22 °C | 0 °C | 0.62 °C | 0.04 °C | 7.93 °C | 7.62 °C | 3.43 °C | 7.56 °C | 11 °C | 3.55 °C | 0.46 °C | 0.49 °C | 7.49 °C
4 | CNC(=O)c1cc(Oc2ccc3nc(N[C@@H]4CCCC[C@H]4O)sc3c2)ccn1 | 1.55 °C | 0.59 °C | 1.46 °C | 1.16 °C | 0.25 °C | 0.97 °C | 0.76 °C | 0.53 °C | 0.99 °C | -0.11 °C | 0.37 °C | 0.22 °C | 0.15 °C | 0.65 °C | 0.6 °C | 0.24 °C | 1.59 °C | 0.59 °C | 0.76 °C | -0.02 °C
5 | Cc1cc(C(=O)Nc2nc3cccc(Cl)c3n2[C@@H]2CCCCN(C(=O)/C=C/CN(C)C)C2)ccn1 [Nazartinib (EGF816, NVS-816)] | 1.05 °C | 1.72 °C | 1.17 °C | 1.06 °C | 0.93 °C | 0.98 °C | 2.18 °C | 1.28 °C | 0.42 °C | 0.81 °C | 0.51 °C | 2.23 °C | 1.56 °C | 0.64 °C | 0.51 °C | 1.87 °C | 2.14 °C | 0.6 °C | 0.35 °C | 1.69 °C
6 | CS(=O)(=O)CCNCc1ccc(-c2ccc3ncnc(Nc4ccc(OCc5cccc(F)c5)c(Cl)c4)c3c2)o1 [Lapatinib] | 3.37 °C | 6.75 °C | 1.03 °C | 1.58 °C | 1.28 °C | 1.88 °C | 1.24 °C | 1.82 °C | 0.06 °C | -0.31 °C | 0.53 °C | 1.17 °C | 0.47 °C | 1.2 °C | 1.16 °C | 2.03 °C | 3.11 °C | 0.92 °C | – | 0.15 °C
7 | Cn1sc(=O)n(Cc2ccccc2)c1=O | 3.29 °C | -0.15 °C | 2.66 °C | -1.31 °C | – | 2.24 °C | -1.23 °C | 1.81 °C | -1.04 °C | -2 °C | -0.78 °C | -3.39 °C | -9.72 °C | -0.11 °C | -3.78 °C | 0.63 °C | 1.35 °C | 0.43 °C | 1.02 °C | -0.52 °C
